# Data: the supplement of paper PMC9262897, “Low-cost anti-mycobacterial drug discovery using engineered E. coli” (Nature Communications, 2022)
# Counter-ions that a name gives are not always drawn. ± gives the standard deviation of the averaged measurements.
# What was measured:
# Assay in all cases: growth (OD600 after 10 h); higher = more growth (less inhibition)
# [1] = system: E. coli TESEC Alr+ wild-type control; conditions: compound 0.1 mM; raw OD600 reference: median of DMSO wells 0.241, cell-free background 0.041
# Description: (§1)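 TESEC Mtb Alr E. coli, or the Alr+ wild-type control, in 384-well plates with Prestwick library compounds at 0.1 mM and 1% DMSO, across arabinose induction levels of 1E3 to 1E7 nM. Growth is read as OD600 after 10 h at 37 °C in triplicate biological replicates.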
# E. coli TESEC Mtb Alr [2] = conditions: compound 0.1 mM
# Description: as §1
# E. coli TESEC Mtb Asd = conditions: compound 0.1 mM
# Description: (§2)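 TESEC E. coli strains in which the native enzyme is deleted and replaced by arabinose-inducible Mtb Asd, DapB, CysH or TrpD, each grown in its selective medium. Strains were screened against the Prestwick library at 0.1 mM and 1% DMSO in 384-well format at low and high arabinose induction. Growth is read as OD600 after 10 h in triplicate.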
# E. coli TESEC Mtb DapB = conditions: compound 0.1 mM
# Description: as §2
# [3] = system: E. coli TESEC Alr+ wild-type control; conditions: compound 0.1 mM; raw OD600 reference: median of DMSO wells 0.49, cell-free background 0.052
# Description: (§3)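 TESEC Mtb Alr E. coli (ΔaraC ΔtolC ΔentC Δalr ΔdadX, arabinose-inducible Mtb Alr) or the Alr+ wild-type control strain, grown in defined M9-fructose medium without D-alanine in 96-well plates with Prestwick library compounds at 0.1 mM and 1% DMSO. Low Alr induction is 0.1 µM arabinose and high induction is 10 mM arabinose.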
# E. coli TESEC Mtb Alr [4] = conditions: compound 0.1 mM; remark: listed apart in the source
# Description: as §3
# [5] = arabinose 1000 nM, raw OD600 reference: median of DMSO wells 0.294, cell-free background 0.041
# [6] = arabinose 10000 nM, raw OD600 reference: median of DMSO wells 0.264, cell-free background 0.041
# [7] = arabinose 100000 nM, raw OD600 reference: median of DMSO wells 0.201, cell-free background 0.041
# [8] = arabinose 1000000 nM, raw OD600 reference: median of DMSO wells 0.193, cell-free background 0.041
# [9] = arabinose 10000000 nM, raw OD600 reference: median of DMSO wells 0.146, cell-free background 0.041
# [10] = arabinose induction (level): High, raw OD600 reference: median of DMSO wells 0.331, cell-free background 0.041
# [11] = arabinose induction (level): Low, raw OD600 reference: median of DMSO wells 0.417, cell-free background 0.041
# [12] = arabinose induction (level): High, raw OD600 reference: median of DMSO wells […], cell-free background 0.041
# [13] = arabinose induction (level): Low, raw OD600 reference: median of DMSO wells 0.227, cell-free background 0.041
# [14] = arabinose 100 nM, raw OD600 reference: median of DMSO wells 0.413, cell-free background 0.052
# [15] = arabinose 10000000 nM, raw OD600 reference: median of DMSO wells […], cell-free background 0.052
Compound,growth [1],growth (E. coli TESEC Mtb Alr [2]; [5]),growth (E. coli TESEC Mtb Alr [2]; [6]),growth (E. coli TESEC Mtb Alr [2]; [7]),growth (E. coli TESEC Mtb Alr [2]; [8]),growth (E. coli TESEC Mtb Alr [2]; [9]),growth (E. coli TESEC Mtb Asd; [10]),growth (E. coli TESEC Mtb Asd; [11]),growth (E. coli TESEC Mtb DapB; [12]),growth (E. coli TESEC Mtb DapB; [13]),growth [3],growth (E. coli TESEC Mtb Alr [4]; [14]),growth (E. coli TESEC Mtb Alr [4]; [15])
Cc1cc(O)c(C(=O)N[C@@H](C(=O)N[C@@H]2C(=O)N3C(C(=O)O)=C(CSc4nnnn4C)CS[C@H]23)c2ccc(O)cc2)cn1 [Cefpiramide],0.2668 ± 0.0012,0.3183 ± 0.00044,0.245 ± 0.0057,0.217 ± 0.015,0.208 ± 0.027,0.135 ± 0.0067,0.356 ± 0.063,0.375 ± 0.077,0.214 ± 0.007,0.239 ± 0.035,0.584 ± 0.046,0.419 ± 0.016,0.3403 ± 0.00045
Cc1[nH]c(=O)c(C#N)cc1-c1ccncc1 [Milrinone],0.199 ± 0.0031,0.27 ± 0.0094,0.229 ± 0.0033,0.169 ± 0.018,0.136 ± 0.0068,0.148 ± 0.0037,0.304 ± 0.06,0.329 ± 0.054,0.212 ± 0.0044,0.236 ± 0.014,0.636 ± 0.046,0.43 ± 0.0055,0.305 ± 0.0071
Cc1ncc([N+](=O)[O-])n1CCO [Metronidazole],0.244 ± 0.0028,0.291 ± 0.014,0.264 ± 0.0049,0.221 ± 0.036,0.177 ± 0.0036,0.144 ± 0.0031,0.378 ± 0.03,0.378 ± 0.013,0.202 ± 0.015,0.264 ± 0.052,0.426 ± 0.033,0.394 ± 0.021,0.347 ± 0.038
CCN(CCCc1ccccc1)CCCc1ccccc1 [Alverine citrate salt],0.205 ± 0.011,0.221 ± 0.013,0.286 ± 0.0067,0.177 ± 0.0094,0.1472 ± 0.00053,0.156 ± 0.011,0.211 ± 0.032,0.4 ± 0.074,0.153 ± 0.0058,0.205 ± 0.054,0.48 ± 0.026,0.418 ± 0.0047,0.328 ± 0.0065
CCC(=O)OCC(=O)[C@@]1(OC(=O)CC)[C@H](C)C[C@H]2[C@H]3[C@H]([C@@H](O)C[C@@]21C)[C@@]1(C)C=CC(=O)C=C1C[C@H]3Cl [Alclometasone dipropionate],0.21 ± 0.0058,0.318 ± 0.028,0.277 ± 0.017,0.226 ± 0.07,0.127 ± 0.022,0.217 ± 0.065,0.209 ± 0.013,0.459 ± 0.032,0.198 ± 0.0033,0.215 ± 0.0041,0.492 ± 0.04,0.401 ± 0.0078,0.241 ± 0.04
CO[C@@H]1[C@@H](O[C@@H]2O[C@H](C)[C@@H](O[C@H]3C[C@@](C)(O)[C@@H](OC(=O)CC(C)C)[C@H](C)O3)[C@H](N(C)C)[C@H]2O)[C@@H](CC=O)C[C@@H](C)[C@@H](O)/C=C/C=C/C[C@@H](C)OC(=O)C[C@H]1OC(C)=O [Josamycin],0.04167 ± 0.00025,0.04093 ± 5.8e-05,0.0406 ± 0.00026,0.04147 ± 0.00015,0.04073 ± 0.00029,0.04137 ± 5.8e-05,0.0609 ± 0.0067,0.0594 ± 0.0064,0.0494 ± 0.00059,0.0568 ± 0.0075,0.0528 ± 0.0019,0.0755 ± 0.021,0.0519 ± 0.00093
Clc1cc(Cl)c(OCC#CI)cc1Cl [Haloprogin],0.128 ± 0.027,0.249 ± 0.015,0.197 ± 0.0027,0.216 ± 0.004,0.137 ± 0.0043,0.168 ± 0.0052,0.242 ± 0.037,0.276 ± 0.095,0.245 ± 0.04,0.259 ± 0.018,0.195 ± 0.037,0.386 ± 0.027,0.104 ± 0.0032
Oc1c(Cl)cc(Cl)c2cccnc12 [Chloroxine],0.044 ± 0.00076,0.0429 ± 0.00083,0.0409 ± 0.00069,0.0435 ± 0.00076,0.0415 ± 0.00061,0.0495 ± 0.00057,0.0595 ± 0.0028,0.154 ± 0.05,0.0813 ± 0.015,0.117 ± 0.069,0.0623 ± 0.0012,0.0554 ± 0.0075,0.0726 ± 0.013
N[C@@H](C(=O)N[C@@H]1C(=O)N2C(C(=O)O)=C(Cl)CC[C@H]12)c1ccccc1 [Loracarbef],0.251 ± 0.0037,0.318 ± 0.0031,0.224 ± 0.0093,0.211 ± 0.024,0.175 ± 0.0071,0.151 ± 0.0052,0.362 ± 0.016,0.411 ± 0.0062,0.226 ± 0.017,0.234 ± 0.014,0.529 ± 0.067,0.0487 ± 0.0051,0.324 ± 0.024
CCN(CC)C(=S)SSC(=S)N(CC)CC [Disulfiram],0.278 ± 0.0078,0.197 ± 0.027,0.115 ± 0.0063,0.161 ± 0.014,0.0709 ± 0.0023,0.06003 ± 0.00047,0.192 ± 0.028,0.33 ± 0.034,0.161 ± 0.013,0.211 ± 0.01,0.443 ± 0.066,0.23 ± 0.093,0.146 ± 0.008
CNC(=C[N+](=O)[O-])NCCSCc1ccc(CN(C)C)o1 [Ranitidine hydrochloride],0.235 ± 0.0096,0.283 ± 0.015,0.252 ± 0.0043,0.203 ± 0.0086,0.179 ± 0.0036,0.1447 ± 0.0011,0.323 ± 0.037,0.455 ± 0.058,0.191 ± 0.011,0.234 ± 0.032,0.485 ± 0.064,0.408 ± 0.0097,0.338 ± 0.0081
C[C@@H]1NC(=O)NC1=O [Methylhydantoin-5-(L)],0.236 ± 0.0048,0.292 ± 0.012,0.274 ± 0.005,0.182 ± 0.017,0.186 ± 0.0047,0.1457 ± 0.0013,0.427 ± 0.024,0.44 ± 0.036,0.192 ± 0.013,0.245 ± 0.022,0.49 ± 0.056,0.411 ± 0.016,0.352 ± 0.014
CC[C@H]1OC(=O)[C@H](C)[C@@H](O[C@H]2C[C@@](C)(OC)[C@@H](O)[C@H](C)O2)[C@H](C)[C@@H](O[C@@H]2O[C@H](C)C[C@H](N(C)C)[C@H]2O)[C@](C)(OC)C[C@@H](C)C(=O)[C@H](C)[C@@H](O)[C@]1(C)O [Clarithromycin],0.0414 ± 0.00036,0.0421 ± 0.00026,0.04 ± 0.00071,0.0426 ± 0.00059,0.041 ± 0.0018,0.0437 ± 0.0036,0.0608 ± 0.013,0.0537 ± 0.0096,0.061 ± 0.0028,0.0632 ± 0.0078,0.055 ± 0.00044,0.0576 ± 0.0015,0.0524 ± 0.00061
CC(C(O)c1ccc(O)cc1)N1CCC(Cc2ccccc2)CC1 (stereo not drawn) [Ifenprodil tartrate],0.195 ± 0.018,0.251 ± 0.019,0.276 ± 0.0052,0.194 ± 0.0092,0.143 ± 0.0037,0.172 ± 0.0094,0.313 ± 0.065,0.427 ± 0.028,0.1878 ± 0.00062,0.227 ± 0.036,0.453 ± 0.037,0.409 ± 0.011,0.312 ± 0.0043
O=C(N[C@H](CO)[C@H](O)c1ccc([N+](=O)[O-])cc1)C(Cl)Cl [Chloramphenicol],0.0406 ± 0.00026,0.03953 ± 0.00031,0.0391 ± 0.00017,0.0408 ± 0.00053,0.03907 ± 0.00015,0.0407 ± 0.00064,0.0519 ± 0.00067,0.0522 ± 0.0019,0.0496 ± 0.00061,0.0578 ± 0.015,0.05047 ± 0.0005,0.0561 ± 0.0036,0.0533 ± 0.003
Nc1ccc(S(N)(=O)=O)cc1 [Sulfanilamide],0.249 ± 0.008,0.302 ± 0.011,0.2715 ± 0.0023,0.248 ± 0.014,0.205 ± 0.0051,0.142 ± 0.0052,0.318 ± 0.027,0.446 ± 0.0081,0.217 ± 0.022,0.263 ± 0.038,0.507 ± 0.044,0.388 ± 0.033,0.386 ± 0.0053
